# Measured values from ChEMBL document CHEMBL3988442, “University of Dundee, Small-Polar-MMV Screening Library” (2021).
# Out of some 53,000 compounds screened, about 900 (1.7%) showed an effect of 50% or more. Many of the other results were omitted from the sample, so strong results are more common in it than they were.
# Test system: Mycobacterium tuberculosis
# Test: Cornell - Phenotypic assay to identify agents that inhibit growth of Mycobacterium tuberculosis
# Format: functional
# Set-up: scale not given: direction of the effect not stated beside the values
# Conditions: 10 mM as filed; unlikely as a test dose
row,SMILES,Percent Effect
1,Cc1cccc(CN2CCC3(CCN(c4ccccn4)C3)C2=O)c1.O=C(O)C(F)(F)F (configuration not stated),27.3%
2,O=C(C1CCOC1)N1C[C@@H]2CCN(C(=O)c3cscn3)[C@@H]2C1 (some centres not stated),-35.62%
3,CCCc1cc(=O)[nH]c(-c2cccc(CN3CCCCCC3)c2)n1,11.6%
4,Cc1nc(C)n(CC2CN(CC(=O)NC3CCCC3)CCO2)n1 (configuration not stated),-1.047%
5,NCCc1n[nH]c(=O)n1-c1cccc(Cl)c1Cl,-33.73%
6,Cc1cc(CN2CC[C@H]3C[C@@H](c4nc(C5CC5)cs4)O[C@@H]3C2)no1,0.1287%
7,CNc1cc(CCNC(=O)c2cccnc2)nc(-c2ccncc2)n1,-1.38%
8,CCOc1cc(C)c(-c2cc(N)[nH]n2)cc1OCC,10.44%
9,Cc1ncc(CNC(=O)CCc2cccs2)c(C2CCCN2C)n1 (configuration not stated),-2.251%
10,CN(C)CC1(O)CCN(C(=O)Cc2ccc3c(c2)CCC3)C1 (configuration not stated),59.81%
11,Cl.O=C(NCCO)c1sc2ncccc2c1C1CNCCO1 (configuration not stated),5.786%
12,C=C/C=c1\c(=C/C)oc2c(NCc3ccccc3)nc(C)nc12,70.49%
13,Cc1noc(C)c1CN1CCC(c2nnc(Cn3cccn3)n2C)CC1,16.69%
14,Nc1nnc(SCC(=O)c2cc3c(cc2Cl)NC(=O)C3)s1,9.185%
15,Fc1cccc(Nc2nc(N3CCCC3)nc3c2CNCC3)c1,102.5%
16,COC(=O)N1CCC(Nc2ccc(C#N)c(Cl)c2)C1 (configuration not stated),66.83%
17,Cc1c[nH]c(C2COCCN2C(=O)c2ccc(=O)[nH]n2)n1 (configuration not stated),0.9699%
18,N#Cc1cccnc1N1CCC(OCCc2ccccc2)CC1,33.41%
19,CCOc1cccc(CCNC(=O)Cc2ccn[nH]2)n1,-3.182%
20,CCN1CCc2cc(-c3cncn3CCNC3CCS(=O)(=O)C3)ccc21.Cl (configuration not stated),12.29%
21,CC(C)(C)NC(=O)N1CCCn2nc(C(=O)Nc3ccccc3)cc2C1,16.42%
22,c1cc(CN2CCCN(c3ccc4cc[nH]c4n3)CC2)ccn1,-9.703%
23,Cc1nc(N2CCCC2)nc2c1CCN(Cc1ccoc1)CC2.O=C(O)C(F)(F)F,56.27%
24,CCN(C)C(=O)c1cc(-c2cn(C(C)C)cn2)n2ccccc12,-58.24%
25,CNc1oc(COc2ccc3c(c2)OCO3)nc1C#N,-5.351%
26,Cl.O=S(=O)(N1CCCC1)N1CC[C@H](c2ccccc2)[C@H]2NCCCC[C@H]21,-130.5%

row,SMILES,Percent Effect
1,COc1cc(CNC(=O)c2csc(Br)c2)ccn1,5.577%
2,CN1CCCC1c1cncc(C(=O)NCCN2CCCCC2)n1 (configuration not stated),5.104%
3,CCCN(CCC)c1ncc(S(=O)(=O)c2ccc(OC)cc2)c(N)n1,26.01%
4,Cc1ccc(CN2C[C@H](OCCN(C)C)[C@H]3COC[C@H]32)o1.O=C(O)C(F)(F)F.O=C(O)C(F)(F)F,19.04%
5,COc1cccc(N2CCN(Cc3cc(C)cc(F)c3)CC2=O)c1,45.53%
6,N#Cc1cn[nH]c1NCc1cc(I)cc(I)c1O,104.4%
7,c1ccc(-n2ncc(CN3CCCC(Cn4cncn4)C3)n2)cc1 (configuration not stated),2.145%
8,COc1ccc2nnc(C(=O)NC3CCCC3)nc2c1,60.2%
9,CC(N)Cc1ccccc1Sc1ccc(O)cc1.CC(N)Cc1ccccc1Sc1ccc(O)cc1.O=C(O)C(=O)O (configuration not stated),102.6%
10,COCc1nc2c(o1)CN(C(=O)NCc1ccccc1)C2,-49.74%
11,CCCC(NC(=O)c1occc1C)c1nnn[nH]1 (configuration not stated),-83.42%
12,CC(C)c1nn(C)c(N(C)C)c1CNCc1ccnn1C,65.83%
13,Cc1nn(C)c(N(C)C)c1CNC(C)c1cccc(OC(C)C)c1 (configuration not stated),54.17%
14,COc1ccc2c(c1)OCC(Cc1ccc(N)nc1C)C2 (configuration not stated),38.23%
15,CC(Cn1cccn1)NCc1csc(-c2ccsc2)n1 (configuration not stated),13.88%
16,O=C(O)CC(CC(=O)NCCc1cccs1)c1cccs1 (configuration not stated),23.94%
17,CN1CCCC1CCNC(=O)c1ccccc1-n1cnc(CN)c1 (configuration not stated),-39.2%
18,Cc1nn(C)c(=O)c2nn(-c3ccc(F)cc3)c(C)c12,2.323%
19,COC1COC2(CCN(Cc3ccccc3F)CC2)C1.O=C(O)C(F)(F)F (configuration not stated),10.15%
20,CCN1CCC2(CC1)CN(CCO)c1ccccc12,-37.58%
21,Cn1cncc1CN1CCCC1c1cncc(Oc2ccc(Cl)cc2)n1 (configuration not stated),-20.26%
22,O=C(c1ccccn1)N1CCC(Oc2cccnc2)CC1,-17.68%
23,Cc1csc(N2CCN(C(=O)c3c(C)oc(C)c3C)CC2)n1,16.26%
24,N#Cc1ccc(S(=O)(=O)Nc2ccccc2C#N)cn1,63.63%
25,CC1(C)CC(=O)c2cnc3nc(N4CCCC4)[nH]c(=O)c3c2C1,23.1%
26,COC(=O)COn1c(SC)nc2ccccc2c1=O,75.88%

row,SMILES,Percent Effect
1,CCCc1nnc(N2CC[C@@](O)(C3CCOCC3)[C@H](C)C2)s1,-20.29%
2,CC(C)C(=O)N1CCC(c2c(C(N)=O)sc3ccccc23)C1 (configuration not stated),-20.56%
3,CCOCCCn1c(NC(=O)c2scnc2C)nc2ccccc21,74.98%
4,Cc1cc(Nc2ccc(F)cn2)cc(C2CCN(Cc3ncc[nH]3)C2)n1 (configuration not stated),67.32%
5,Cc1cccnc1CCNCC1(O)CCCN(CC2CCCCC2)C1=O (configuration not stated),-24.48%
6,Cn1cccc1C(O)CNC(=O)c1ccc(F)c(F)c1 (configuration not stated),19.39%
7,CC(=O)NCc1cc2n(n1)CCN(Cc1cccc(Cl)c1Cl)C2,13.71%
8,COc1ccc(N2CCC(NCc3csc(C(C)C)n3)CC2)cc1,77.68%
9,O=C(c1ccncc1)N1CCc2[nH]nc(Nc3ccccc3)c2C1,-24.78%
10,Cc1cn2nc(Sc3nnnn3C)sc2n1,-10.32%
11,CC(C)CN1Cc2nc(N)ncc2C1=O,0.3963%
12,CCCOc1cccc(C(=O)N2CCCC(n3cncn3)C2)c1 (configuration not stated),2.869%
13,CN(C)c1cccc(CNC(=O)Nc2ccc3[nH]nnc3c2)n1,45.79%
14,Cc1noc(-c2cnc(NC3CC3)nc2-c2ccco2)c1C,21.85%
15,NS(=O)(=O)c1ccc(N2CCN(CCCc3cn[nH]c3)CC2)cc1,-32.06%
16,CC(Nc1ccc(Br)cc1)c1nc(C2CC2)no1 (configuration not stated),54.33%
17,O=C(Nc1ccccc1)c1ccc(NCc2nccs2)nn1,40.64%
18,COCCN1CCC(CNC(=O)c2ccnc(-n3ccnc3)c2)CC1,-23.45%
19,CCc1ncc(C(=O)N(C)C(C)c2ccc3c(c2)OCCO3)cn1 (configuration not stated),-2.31%
20,CCCN1CCCn2nc(CNS(=O)(=O)c3cccc(F)c3)cc2C1,-34.67%
21,Cl.Clc1cccc(N[C@H]2CCCN[C@H]2Cc2ccccc2)c1,107%
22,CC1CN(c2ccc(NC(=O)Cn3cccn3)cc2)CCO1 (configuration not stated),-5.599%
23,CC1CCCN(C(=O)c2cc(-c3ccco3)cs2)C1 (configuration not stated),33.45%
24,COc1ccc(CNC(C)c2cnn(C)c2)cc1OC1CCCC1 (configuration not stated),9.224%
25,CCc1nc(C2CCCN2C(=O)c2csc(COC)n2)no1 (configuration not stated),-20.84%
26,Cc1noc(C(C)N2CCN(CC(=O)N3CCOCC3)CC2)n1 (configuration not stated),-22.01%

row,SMILES,Percent Effect
1,CN1CCN(C(=O)c2cc(-c3cnc(N4CCCC4)nc3)cn2C)CC1,2.355%
2,CCN(CC)C(=O)CCc1c(C)nc2cc(O)nn2c1C,7.759%
3,Cc1cc(N2CCN(C3CCOCC3)CC(C(=O)N(C)C)C2)ncn1 (configuration not stated),3.983%
4,NC(=O)C1=NC2=NS(=O)(=O)c3ccccc3N2N1Cc1ccccc1Cl,106.2%
5,O=C(c1nc(Cc2c[nH]c3ccccc23)no1)N1CCCCC1,-4.941%
6,Cc1cc(-c2cnc(NC3CC3)nc2-c2ccoc2)on1,-15.23%
7,COc1cc(CC2CC(c3ccc4c(c3)OCO4)=NO2)cc2c1OCO2 (configuration not stated),30.67%
8,O=C1CC(N2CCN(c3ccc(F)cc3)CC2)C(=O)N1Cc1cccs1 (configuration not stated),42.8%
9,Cc1ccccc1C1CCCN1Cc1ccc(S(=O)(=O)N(C)C)o1 (configuration not stated),23.54%
10,O=C(O)C(F)(F)F.O=C(O)C(F)(F)F.c1cc(CN2CCc3ncc(CN4CCOCC4)n3CC2)cs1,-22.34%
11,Cc1cc(NC(=O)NCC(C)N2CCc3ccccc32)no1 (configuration not stated),26.44%
12,Cn1cc(CN(Cc2ccccn2)Cc2ccccc2Cl)cn1,9.224%
13,COc1ccnc(N2Cc3cnc(C(C)(C)C)nc3C2)n1,15.27%
14,Cc1cccc(CN2Cc3ccnn3CC(COCC3CC3)C2)n1.O=C(O)C(F)(F)F (configuration not stated),10.51%
15,O=C(O)C(F)(F)F.c1ccc(CN2CCC3(CC2)CC(Nc2nccs2)CO3)nc1 (configuration not stated),10.27%
16,CCS(=O)(=O)N1CCc2ccc(NC(=O)NCCc3ccccc3)cc21,30.28%
17,CCOc1cccc2c1OCC(C(=O)NS(=O)(=O)c1ccc(Cl)cc1)=C2,104.6983%
18,COc1c(CNC2CCOc3ccccc32)c(C)nn1C (configuration not stated),23.56%
19,CCN1CCN(S(=O)(=O)c2c[nH]c(C(C)C)n2)c2ccccc21,19.57%
20,Cc1ncccc1-c1cc2cccnc2n1CCCNC(=O)C1CC1.Cl,15.61%
21,CCOC(=O)C1=NOC(Cc2cc(OC)c3c(c2)OCO3)C1 (configuration not stated),94.96%
22,O=C(CCn1nc(C(F)(F)F)c(Cl)c1C1CC1)NN1CCOCC1,6.641%
23,CCc1nnc(CN(CC)C(=O)C2CC(=O)N(C3CC3)C2)o1 (configuration not stated),3.101%
24,Cc1cc(C)cc(C(=O)N2CCN(C(=O)N(C)C)CC2(C)C)c1,26.69%
